# Inconclusive results are not listed. Values without a mark were called inactive. The source made the active and inactive calls. Calls come from the whole dose curve; as a rule, active = well fitted curve in the direction sought with a large enough effect; inconclusive = small, poorly fitted or top-dose-only effect, or another doubt; inactive = no such curve, though single readings can be large; an effect the other way counts as inactive or inconclusive.
# What was measured:
# [1] = Quantitative High-Throughput drug screen in 47 multiple myeloma cell lines against the NCATS MIPE library collection: KMS12BM_JCRB cell viability assay (AID 1918971); note: nearly all actives have a fitted effect of over 35% in size; note: potency is the fitted concentration of half-maximal effect
# How it was run: (§1)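 Myeloma cell lines, 500 cells per well, exposed to MIPE 4.0 library compounds for 48 h at 37C, 5% CO2. Viability from ATP by CellTiter-Glo luminescence; normalised to DMSO (100%) and media-only (0%) wells.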
# [2] = Quantitative High-Throughput drug screen in 47 multiple myeloma cell lines against the NCATS MIPE library collection: KMS12PE_JCRB cell viability assay (AID 1918972); note: nearly all actives have a fitted effect of over 30% in size
# How it was run: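 CellTiter-Glo luminescence (ATP) after 48 h compound exposure, 37C/5% CO2; 500 cells/well; MIPE 4.0 approved/investigational drugs pinned in; DMSO = 100%, media only = 0% viability.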
# [3] = Quantitative High-Throughput drug screen in 47 multiple myeloma cell lines against the NCATS MIPE library collection: NCIH929_DSMZ cell viability assay (AID 1918978); note: nearly all actives have a fitted effect of over 35% in size; note: potency is the fitted concentration of half-maximal effect
# How it was run: (§2)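 500 cells/well; MIPE 4.0 drugs pin-transferred; 48 h, 37C, 5% CO2. CellTiter-Glo, 5 min RT, luminescence. Controls: DMSO 100%, media 0%.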
# [4] = Quantitative High-Throughput drug screen in 47 multiple myeloma cell lines against the NCATS MIPE library collection: OCIMY1_PLB cell viability assay (AID 1918979); note: nearly all actives have a fitted effect of over 35% in size; note: potency is the fitted concentration of half-maximal effect
# How it was run: as §2
# [5] = Quantitative High-Throughput drug screen in 47 multiple myeloma cell lines against the NCATS MIPE library collection: MM1S_ATCC cell viability assay (AID 1918980); note: nearly all actives have a fitted effect of over 45% in size; note: potency is the fitted concentration of half-maximal effect
# How it was run: as §2
# [6] = Quantitative High-Throughput drug screen in 47 multiple myeloma cell lines against the NCATS MIPE library collection: MM1R_ATCC cell viability assay (AID 1918981); note: nearly all actives have a fitted effect of over 35% in size; note: potency is the fitted concentration of half-maximal effect
# How it was run: as §2
# [7] = Quantitative High-Throughput drug screen in 47 multiple myeloma cell lines against the NCATS MIPE library collection: LP1_DSMZ cell viability assay (AID 1918982); note: nearly all actives have a fitted effect of over 35% in size; note: potency is the fitted concentration of half-maximal effect
# How it was run: as §2
# [8] = Quantitative High-Throughput drug screen in 47 multiple myeloma cell lines against the NCATS MIPE library collection: KMS28PE_JCRB cell viability assay (AID 1918983); note: nearly all actives have a fitted effect of over 35% in size; note: potency is the fitted concentration of half-maximal effect
# How it was run: as §2
# [9] = Quantitative High-Throughput drug screen in 47 multiple myeloma cell lines against the NCATS MIPE library collection: L363_DSMZ cell viability assay (AID 1918984); conditions: L363 myeloma viability, CellTiter-Glo ATP luminescence, 48 h; viability (% of control): at 45.8 µM (top of the series); note: nearly all actives have a fitted effect of over 40% in size; note: potency is the fitted concentration of half-maximal effect
# How it was run: as §2
# [10] = Quantitative High-Throughput drug screen in 47 multiple myeloma cell lines against the NCATS MIPE library collection: OCIMY7_PLB cell viability assay (AID 1918987); conditions: OCI-MY7 myeloma viability, CellTiter-Glo ATP, 48 h; viability (% of DMSO): at 45.8 µM (top of the series); note: nearly all actives have a fitted effect of over 65% in size; note: potency is the fitted concentration of half-maximal effect
# How it was run: as §2
# [11] = Quantitative High-Throughput drug screen in 47 multiple myeloma cell lines against the NCATS MIPE library collection: OPM1_PLB cell viability assay (AID 1918989); note: nearly all actives have a fitted effect of over 40% in size; note: potency is the fitted concentration of half-maximal effect
# How it was run: as §2
# [12] = Quantitative High-Throughput drug screen in 47 multiple myeloma cell lines against the NCATS MIPE library collection: U266_ATCC cell viability assay (AID 1919864); note: nearly all actives have a fitted effect of over 35% in size; note: potency is the fitted concentration of half-maximal effect
# How it was run: as §2
# [13] = Quantitative High-Throughput drug screen in 47 multiple myeloma cell lines against the NCATS MIPE library collection: MMM1_PLB cell viability assay (AID 1918976)
# How it was run: as §2
# [14] = Quantitative High-Throughput drug screen in 47 multiple myeloma cell lines against the NCATS MIPE library collection: OCIMY5_PLB cell viability assay (AID 1918988); note: potency is the fitted concentration of half-maximal effect; nearly all actives have a fitted effect of over 65% in size
# How it was run: as §2
# [15] = Quantitative High-Throughput drug screen in 47 multiple myeloma cell lines against the NCATS MIPE library collection: SKMM1_PLB cell viability assay (AID 1919863); conditions: SKMM1 myeloma viability, CellTiter-Glo ATP, 48 h; viability: active compounds read low; note: nearly all actives have a fitted effect of over 35% in size; note: potency is the fitted concentration of half-maximal effect
# How it was run: as §2
# [16] = Quantitative High-Throughput drug screen in 47 multiple myeloma cell lines against the NCATS MIPE library collection: KMS20_JCRB cell viability assay (AID 1918973); note: nearly all actives have a fitted effect of over 45% in size; note: potency is the fitted concentration of half-maximal effect
# How it was run: (§3)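 Relative luminescence from CellTiter-Glo served as the viability signal, referenced to DMSO-treated (100%) and cell-free medium (0%) controls. Treatment lasted 48 hours at 37C with 500 cells per well.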
# [17] = Quantitative High-Throughput drug screen in 47 multiple myeloma cell lines against the NCATS MIPE library collection: KMS26_JCRB cell viability assay (AID 1918975); note: nearly all actives have a fitted effect of over 45% in size; note: potency is the fitted concentration of half-maximal effect
# How it was run: as §1
# [18] = Quantitative High-Throughput drug screen in 47 multiple myeloma cell lines against the NCATS MIPE library collection: KMS34_JCRB cell viability assay (AID 1918985); note: nearly all actives have a fitted effect of over 40% in size; note: potency is the fitted concentration of half-maximal effect
# How it was run: as §2
# [19] = Quantitative High-Throughput drug screen in 47 multiple myeloma cell lines against the NCATS MIPE library collection: MOLP8_DSMZ cell viability assay (AID 1918977); note: nearly all actives have a fitted effect of over 45% in size; note: potency is the fitted concentration of half-maximal effect
# How it was run: as §2
# [20] = Quantitative High-Throughput drug screen in 47 multiple myeloma cell lines against the NCATS MIPE library collection: KMS21BM_JCRB cell viability assay (AID 1918974); conditions: ATP luminescence, 48 h; viability: at 45.8 µM (top of the series); note: potency is the fitted concentration of half-maximal effect
# How it was run: as §3
structure (smiles),measurement,setting,value
O=C1CCCC(=O)C1C(=O)c1ccc(C(F)(F)F)cc1[N+](=O)[O-],Potency,[1],0.166 µM (active)
same,Potency,[2],inactive
same,Potency,[3],inactive
same,Potency,[4],inactive
same,Potency,[5],18.7 µM (active)
same,Potency,[6],inactive
same,Potency,[7],inactive
same,Potency,[8],inactive
same,Potency,[9],inactive
same,Potency,[10],inactive
same,Potency,[11],inactive
same,Potency,[12],20.9 µM (active)
CNc1nc(Nc2ccc(C(=O)N3CCOCC3)cc2OC)ncc1Cl,Potency,[1],14.8 µM (active)
same,Potency,[2],inactive
same,Potency,[13],13.2 µM (active)
same,Potency,[4],inactive
same,Potency,[6],5.9 µM (active)
same,Potency,[8],inactive
same,Potency,[10],inactive
same,Potency,[14],14.8 µM (active)
same,Potency,[11],inactive
same,viability,[15],112%
CN(C)S(=O)(=O)c1ccc2c(c1)C(=Cc1cc3c([nH]1)CCCC3)C(=O)N2,Potency,[1],8.33 µM (active)
same,Potency,[16],10.5 µM (active)
same,Potency,[17],2.35 µM (active)
same,Potency,[13],18.7 µM (active)
same,Potency,[3],18.7 µM (active)
same,Potency,[5],20.9 µM (active)
same,Potency,[6],2.96 µM (active)
same,Potency,[8],20.9 µM (active)
same,Potency,[18],5.9 µM (active)
same,Potency,[10],3.32 µM (active)
same,Potency,[14],2.09 µM (active)
CN1C(=O)C(Cc2c[nH]c3ccccc23)NC1=S (stereo unspecified),Potency,[1],13.2 µM (active)
same,Potency,[16],inactive
same,Potency,[17],inactive
same,Potency,[13],11.8 µM (active)
same,Potency,[19],inactive
same,Potency,[3],inactive
same,Potency,[4],inactive
same,Potency,[5],inactive
same,Potency,[6],inactive
same,Potency,[7],inactive
same,Potency,[8],inactive
same,Potency,[9],inactive
same,Potency,[18],inactive
same,Potency,[15],0.418 µM (active)
same,Potency,[12],5.9 µM (active)
NC[C@H]1O[C@H](O[C@@H]2[C@@H](O)[C@@H](O[C@H]3O[C@H](CO)[C@@H](O)[C@H](N)[C@@H]3O)[C@H](N)C[C@@H]2N)[C@H](O)[C@@H](O)[C@H]1O,Potency,[1],inactive
same,Potency,[2],inactive
same,Potency,[19],inactive
same,Potency,[3],inactive
same,Potency,[4],inactive
same,Potency,[6],inactive
same,Potency,[7],inactive
same,Potency,[8],inactive
same,Potency,[9],inactive
same,Potency,[18],inactive
same,Potency,[11],inactive
same,viability,[15],120%
C#CCN(C)CC1=Cc2ccccc2Oc2ccccc21,Potency,[1],16.6 µM (active)
same,Potency,[2],inactive
same,Potency,[19],inactive
same,Potency,[3],inactive
same,Potency,[4],inactive
same,Potency,[14],20.9 µM (active)
Cc1cccc(-c2[nH]c(C(C)(C)C)nc2-c2ccc3c(c2)OCO3)n1,Potency,[1],18.7 µM (active)
same,Potency,[16],2.35 µM (active)
same,Potency,[17],16.6 µM (active)
same,Potency,[13],16.6 µM (active)
same,Potency,[19],6.62 µM (active)
same,Potency,[3],6.62 µM (active)
same,Potency,[5],16.6 µM (active)
same,Potency,[8],20.9 µM (active)
same,Potency,[9],2.35 µM (active)
same,Potency,[18],18.7 µM (active)
same,Potency,[10],9.35 µM (active)
same,Potency,[14],14.8 µM (active)
same,Potency,[11],1.87 µM (active)
same,Potency,[15],20.9 µM (active)
same,Potency,[12],16.6 µM (active)
NC(N)=Nc1nc(CSCCC(N)=NS(N)(=O)=O)cs1,Potency,[1],inactive
same,Potency,[2],inactive
same,Potency,[3],8.33 µM (active)
same,Potency,[5],9.35 µM (active)
same,Potency,[6],23.5 µM (active)
same,Potency,[7],inactive
same,Potency,[8],inactive
same,Potency,[18],inactive
same,Potency,[10],10.5 µM (active)
same,Potency,[14],29.6 µM (active)
same,Potency,[11],16.6 µM (active)
same,Potency,[12],20.9 µM (active)
CCNC(=O)CCCC=CC[C@@H]1[C@H](C=CC(O)CCc2ccccc2)[C@@H](O)C[C@@H]1O (stereo partly specified),Potency,[1],7.43 µM (active)
same,Potency,[2],inactive
same,Potency,[3],inactive
same,Potency,[4],inactive
same,Potency,[5],5.9 µM (active)
same,Potency,[6],26.4 µM (active)
same,Potency,[7],inactive
same,Potency,[8],inactive
same,Potency,[9],inactive
same,Potency,[14],26.4 µM (active)
same,Potency,[11],inactive
same,Potency,[12],inactive
NS(=O)(=O)c1ccc(Nc2nc(OCC3CCCCC3)c3[nH]cnc3n2)cc1,Potency,[1],26.4 µM (active)
same,Potency,[16],20.9 µM (active)
same,Potency,[20],4.18 µM (active)
same,Potency,[13],2.09 µM (active)
same,Potency,[3],4.18 µM (active)
same,Potency,[4],inactive
same,Potency,[5],18.7 µM (active)
same,Potency,[6],14.8 µM (active)
same,Potency,[9],20.9 µM (active)
same,Potency,[10],13.2 µM (active)
same,Potency,[14],23.5 µM (active)
same,Potency,[11],20.9 µM (active)
same,Potency,[12],20.9 µM (active)
CN1CCC(COc2cnc(-c3cccc(Cn4nc(-c5cccc(C#N)c5)ccc4=O)c3)nc2)CC1,Potency,[1],13.2 µM (active)
same,Potency,[16],0.526 µM (active)
same,Potency,[17],0.235 µM (active)
same,Potency,[13],0.059 µM (active)
same,Potency,[19],inactive
same,Potency,[3],0.0526 µM (active)
same,Potency,[4],inactive
same,Potency,[5],0.0743 µM (active)
same,Potency,[6],18.7 µM (active)
same,Potency,[7],18.7 µM (active)
same,Potency,[8],inactive
same,Potency,[10],0.059 µM (active)
same,Potency,[14],0.0469 µM (active)
same,Potency,[11],16.6 µM (active)
same,Potency,[12],20.9 µM (active)
C[C@@H]1[C@H](C)CC[C@]2(C(=O)O)CC[C@]3(C)C(=CC[C@@H]4[C@@]5(C)CC[C@H](O)C(C)(C)[C@H]5CC[C@]43C)[C@@H]12,Potency,[1],19.1 µM (active)
same,Potency,[16],inactive
same,Potency,[17],19.1 µM (active)
same,Potency,[13],21.5 µM (active)
same,Potency,[3],inactive
same,Potency,[4],54 µM (active)
same,Potency,[5],inactive
same,Potency,[6],21.5 µM (active)
same,Potency,[7],48.1 µM (active)
same,Potency,[8],38.2 µM (active)
same,Potency,[18],34 µM (active)
same,Potency,[14],1.52 µM (active)
same,Potency,[11],inactive
